In PubChem BioAssay (NCI):
This is part of a sample that, as a whole, favours compounds with a hit. Of some 83,000 tested, about 20% had one in any assay.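 In brief: 96-well plates, 48 h treatment, single concentration, percent growth endpoint.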 A number with no mark means an inactive call. Activity calls are given as the source filed them. How the source made its calls: active means growth percent below 10; inactive means the rest.

Key:
Test in all cases: NCI-60 one-dose screen, 48 h (100 = growth as untreated, 0 = no growth, -100 = all killed)
SK-MEL-2 melanoma = conditions: 10 µM unless noted
EKVX NSCLC = conditions: 10 µM
SN12C renal = conditions: 10 µM unless noted
UO-31 renal = conditions: 10 µM unless noted
TK-10 renal = conditions: 10 µM unless noted
ACHN renal = conditions: 10 µM unless noted
A498 renal = conditions: 10 µM unless noted
CCRF-CEM leukemia = conditions: 10 µM
MOLT-4 leukemia = conditions: 10 µM unless noted
CAKI-1 renal = conditions: 10 µM unless noted

Compound | growth (SK-MEL-2 melanoma) | growth (EKVX NSCLC) | growth (SN12C renal) | growth (UO-31 renal) | growth (TK-10 renal) | growth (ACHN renal) | growth (A498 renal) | growth (CCRF-CEM leukemia) | growth (MOLT-4 leukemia) | growth (CAKI-1 renal)
Cc1c(Cc2ccccc2)c(=O)oc2c(C)c(OCc3n[nH]c(=S)o3)ccc12 | 101% | 79% | 67.8% | 94.8% | 116% | 89.2% | 67.3% | 22.8% | 19.8% | 
COc1ccccc1CNCCCN1C(=O)c2ccc3c4c(ccc(c24)C1=O)C(=O)N(CCCNCc1ccccc1OC)C3=O | -80.5% (active) | -63.6% (active) | -78.2% (active) | -84% (active) | -77.9% (active) | -46.8% (active) |  | -12.7% (active) | -37% (active) | -29.1% (active)
CC(=O)c1nn(-c2ccc(C)cc2)cc1C(=O)c1cc2c(ccc3ccccc32)oc1=O | 99.7% | 82.3% | 94.3% | 65.2% | 144% | 88.1% | 124% | 98.4% |  | 
O=C(CCCC(=O)Nc1ccc(Cn2nnc3cc(Cl)c(Cl)cc32)cc1)Nc1ccc(CN2N=NC3C=C(Cl)C(Cl)=CC32)cc1 (stereo unspecified) | 87.7% | 75.6% | 89.9% | 50.4% | 107% | 83.8% | 78.3% | 68.1% | 83.2% | 
CCOC(=O)c1c(C)oc2ncnc(Nc3ccc(C(=O)NCCc4ccccc4)cc3)c12 | 82.5% | 90.4% | 99.4% | 97.4% | 102% | 88.7% |  | 81% | 105% | 92.6%
[2H]c1nc(=Nc2cc(NC(=O)C=C)c(N(C)CCN(C)C)cc2OC)[nH]c(-c2cn(C([2H])([2H])[2H])c3ccccc23)c1[2H] | 55.8% | 39.7% | 35.3% | 24.2% | 26.8% | 23.3% | 36.7% | 18.4% | 13.3% | 
Cc1cc2c(-c3nc4ccccc4n3C)c(O)c(O)cc2c(O)c1-c1c(C)cc2c(-c3nc4ccccc4n3C)c(O)c(O)cc2c1O | 37.2% | 56.8% | 35.2% | 76.3% | 57.1% | 89.1% | 28.5% | 20.5% |  | 
O=C(Nc1cccc(Cn2c(=O)[nH]c3ccc(Oc4ncccn4)cc3c2=O)c1)c1ccc(Cl)cc1 | 59.5% | 52.3% | 63.5% | 47.7% | 58.5% | 40.3% |  | 47% | 22.5% | 60.9%
CN1C(=O)C(=Cc2coc3ccc(Br)cc3c2=O)C(=O)N(C)C1=O | 111% | 109% | 90.3% | 77.3% | 108% | 96.8% |  | 116% | 126% | 101%
CCS(=O)(=O)N[C@@H]1O[C@H](COC(C)=O)C(OC(C)=O)[C@H](OC(C)=O)C1OC(C)=O (stereo partly specified) | 106% | 99.1% | 112% | 94.6% | 97.4% | 101% |  |  | 106% | 94.8%
C[C@]12C=CC(=O)C=C1[C@@H](F)C[C@@H]1[C@@H]2[C@@H](O)C[C@@]2(C)[C@H]1CC[C@]2(O)C(=O)CO | 107% | 83% | 69.8% | 79.3% | 107% | 99.4% |  | 46.5% | 108% | 88.6%
COc1cc(-c2nc3c(c(C)nc4c3nnn4-c3ccccc3)c(=O)o2)cc(OC)c1OC | 107% | 115% | 102% | 87.9% | 104% | 103% |  | 96.2% | 102% | 94.8%
N#CC1=C(N2CCOCC2)NC2c3ccccc3Sc3ccccc3N2C1=N (stereo unspecified) | 108% | 92.8% | 103% | 72.9% | 96.9% | 91.5% |  | 82.7% | 120% | 94%
OC(c1ccccc1)(c1ccccc1)C(F)(F)F | 97.7% | 102% | 94.9% | 98.1% | 95.7% | 94.8% |  | 84.7% | 102% | 97.8%
O=C(/C=C1\C(=O)N(Cc2ccc([N+](=O)[O-])cc2)c2ccccc21)c1ccc(OCCN2CCCC2)cc1 | 93.7% | 71.5% | 37.3% | 40.8% | 82.8% | 45.7% | 83.1% | 15.2% | 9.27% (active) | 
COc1ccc(Oc2[nH]n(C3=Nc4ccccc4Sc4ccccc43)c(=O)c2C#N)cc1 | 101% | 94.4% | 102% | 87.9% | 108% | 89.5% |  | 92.8% | 107% | 92.4%
COC(=O)c1ccc2[nH]c(O)c(C(=Nc3ccc(N(C)C(=O)CN4CCN(C)CC4)cc3)c3ccc(C)cc3)c2c1 | -31.6% (active) | 23% | 9.81% (active) | -81.2% (active) | -82.7% (active) | -61.1% (active) |  | 1.57% (active) | -24.6% (active) | -41.6% (active)
O=S(=O)(O)c1ccc2c(c1)Sc1cc(S(=O)(=O)O)ccc1O2 | 107% | 90.1% | 95.8% | 97% | 107% | 112% |  | 107% | 115% | 105%
CCS(=O)(=O)OCCO[C@H]1Cc2cc3ccc(=O)oc3cc2OC1(C)C | 96.8% | 107% | 107% | 86.9% | 102% | 107% |  | 115% | 107% | 95%
C=CCSc1nnc(COc2ccc3c(C)c(Cc4ccccc4)c(=O)oc3c2C)o1 | 95.9% | 108% | 95.2% | 80% | 109% | 97.5% | 110% | 95.1% | 96% | 
c1ccc2[nH]c(-c3ccc(OCCCCCOc4ccc(-c5nc6ccccc6[nH]5)cc4)cc3)nc2c1 | 64% | 87% | 19.8% | 78% | -50.9% (active) | 35.5% |  | -87.9% (active) | -19.1% (active) | 94.1%
CCOc1ccc(/C=N/NC(=O)c2cccc3ccccc23)cc1OCC | 106% | 99.1% | 96.1% | 81.6% | 111% | 102% |  | 84.1% | 88.3% | 99.3%
COc1ccc(-c2cn3ccnc3c(-c3ccc4ncn(C5CCCCC5)c4c3)n2)cc1 | 5.74% (active) | 43.4% | 36.4% | 38.5% | 81.5% | 39% | -12.3% (active) | 6.73% (active) | 17.2% | 
CCOC(=O)c1cc(-c2ccc(OC)cc2)[nH]c1NNC(=O)CCOC | 103% | 101% | 107% | 77% | 63.7% | 107% |  | 57.8% | 58.1% | 88.8%
COc1ccc(C(=O)c2no[n+]([O-])c2C(=O)c2ccc(OC)cc2)cc1 | 93% | 64.8% | 72.5% | -100% (active) | 5.22% (active) | -47% (active) | 116% | -68.7% (active) | -80.1% (active) | 
COc1ccc2cc(C(C)C(=O)Nc3ccc(S(=O)(=O)Nc4cc(C)on4)cc3)ccc2c1 (stereo unspecified) | 117% | 97.5% | 116% | 90% | 103% | 97.3% |  |  | 106% | 86.4%
O=C(/C=C\c1ccccc1Cl)c1ccccc1 | 128% | 96.4% | 102% | 71.5% | 111% | 92.5% |  | -16.3% (active) | 91.8% | 90.8%
CCOC(=O)C1C(=O)C(=O)N(C(C)C)C1C(=O)OCC (stereo unspecified) | 113% | 106% | 94.4% | 86.2% | 99.1% | 94.3% |  | 110% | 122% | 105%
Oc1ccc2ccccc2c1/C=N\Nc1ccccn1 | 19.3% | -6.82% (active) | 22.4% | -24.7% (active) | 58.3% | 6.56% (active) |  | 8.91% (active) | 5.28% (active) | -26.4% (active)
c1ccc(-c2cn3ccnc3c(-c3ccc4ncn(C5CCCCC5)c4c3)n2)cc1 | 83.5% | 75.8% | 71.2% | 44.8% | 97.7% | 64.1% | 73.9% | 18.7% | 32.3% | 
